Measurements taken from the supplement of paper PMC12636033.
± gives the standard deviation of the averaged measurements. In all, about 33,000 sequences were measured (“E-score (rank enrichment, -0.5 to 0.5)”: median about -0.0028, highest 2% from about 0.23 on). This excerpt belongs to a sample that is enriched for the highest values.

system: 2Sb-muMax20 (muMax20 with two 1,3-bis(methyl)benzene Cys staples, A13C/A17C and Q88C/A92C, C-terminal Lys); assay: PBM 8-mer E-score (E-score (rank enrichment, -0.5 to 0.5)); higher = stronger preferential binding
Protocol: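 Protein binding microarray (universal PBM chip covering all 10-mers in fixed probe flanks) with chemically synthesized human Max(13-93) bHLH-LZ analogs (not full-length Max) bearing noncanonical residues (hArg, Tha, Aib, Nle at 65) and aromatic Cys staples. Read-out per 8-mer (and its reverse complement): E-score (rank-based enrichment, -0.5 to 0.5) and Z-score of median probe intensity.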

Sequence | PBM 8-mer E-score
CAGCTGAA | -0.0746 ± 0.0082
CACACTGA | -0.0965 ± 0.055
AGCAGCGA | -0.182 ± 0.0055
CCATGTAC | -0.0138 ± 0.036
AGGCAGGC | -0.109 ± 0.057
ATCATAAA | 0.000625 ± 0.011
TCGTGAAA | -0.2052 ± 0.00053
GACAGGAC | -0.0924 ± 0.0031
ACAGTACC | -0.0999 ± 0.06
AAAAACGA | 0.256 ± 0.03
AATAACTA | 0.151 ± 0.013
GCCCCTAA | 0.245 ± 0.038
CTAAAGCA | 0.097 ± 0.0042
CAAGATAA | 0.253 ± 0.025
CTGGGGCA | -0.128 ± 0.0081
ACGTACGT | 0.0796 ± 0.0024
ATCTGTCG | 0.089 ± 0.014
AATAGCTA | 0.244 ± 0.0096
ACATTATA | 0.222 ± 0.013
AAAGTGTA | 0.185 ± 0.019
AACAAGTA | -0.0361 ± 0.0029
ATTGGGTA | 0.161 ± 0.015
CTATTATA | 0.0823 ± 0.013
AGTTTCAC | 0.045 ± 0.0036
CAACCCTA | 0.019 ± 0.059

Sequence | PBM 8-mer E-score
AGACCATG | -0.149 ± 0.029
AAATAGAT | 0.24 ± 0.044
ATCGTTAG | -0.0184 ± 0.067
CCTGTTAC | 0.274 ± 0.049
AGCGATCG | 0.235 ± 0.0084
ATAACACG | 0.137 ± 0.063
AGTGGGCG | 0.237 ± 0.019
ATTTCAGG | -0.054 ± 0.037
TAAAGCAA | 0.2878 ± 0.0008
CTCTTAAG | -0.0478 ± 0.022
ACGTGGGA | 0.203 ± 0.044
ACGATAAA | 0.014 ± 0.017
ATGCATAA | 0.213 ± 0.023
TCATCAAA | -0.124 ± 0.034
TAATATAA | 0.152 ± 0.00074
GCTGCAAA | -0.0134 ± 0.061
CCAACCCC | 0.19 ± 0.044
ACCCCTTC | 0.328 ± 0.018
ACAGGTCT | -0.101 ± 0.015
CTTAGCCA | -0.0016 ± 0.011
ATAAAGCA | 0.261 ± 0.077
AGCGTGCC | -0.0325 ± 0.041
GATATTAA | 0.123 ± 0.014
ATGTATTA | 0.216 ± 0.018
CTCATGTA | 0.0268 ± 0.039

Sequence | PBM 8-mer E-score
GATGATTA | -0.00815 ± 0.038
CTGTAACA | -0.00643 ± 0.026
CATATGGG | 0.252 ± 0.056
ATACAAGA | -0.044 ± 0.011
AAGCAACT | 0.00018 ± 0.012
ATACAAAA | 0.296 ± 0.014
ATTCTGCG | -0.00613 ± 0.071
GCCCGAAC | -0.0411 ± 0.062
CGCGCGCG | -0.0393 ± 0.0083
GCAATTCC | -0.0345 ± 0.025
CAGCGCGA | -0.0207 ± 0.052
GGGCATCA | 0.0183 ± 0.046
GCCGTCAA | -0.0475 ± 0.027
CAAACGGA | -0.0945 ± 0.0024
TATAGGGA | -0.0259 ± 0.048
ATCATTAA | 0.0944 ± 0.13
ATTGAAGG | 6e-05 ± 0.019
ACGTTATG | 0.2695 ± 0.0015
ATGCCGGG | -0.256 ± 0.0027
ATATGGGG | 0.255 ± 0.0087
CTACGTGA | 0.0198 ± 0.047
ACATGCAG | 0.037 ± 0.07
ATACAAAC | 0.182 ± 0.056
CACTAGGC | -0.0625 ± 0.012
ATTACGAG | 0.164 ± 0.013

Sequence | PBM 8-mer E-score
AGCGATCC | -0.145 ± 0.057
GACATACA | 0.235 ± 0.0046
AAGCCGTG | -0.228 ± 0.057
CATGTTTA | 0.239 ± 0.024
ACGTGAGC | 0.0717 ± 0.062
TACACATA | 0.268 ± 0.019
AGAAATTA | 0.0685 ± 0.035
ACTCCCCG | 0.168 ± 0.015
AGCCCCGG | -0.0543 ± 0.054
GTACAACA | 0.159 ± 0.0065
AAACACGT | 0.238 ± 0.0029
CGGCAAAG | -0.127 ± 0.016
GGCATGCA | -0.0517 ± 0.02
AAGTTTAT | 0.263 ± 0.011
AGTGGCTA | -0.0163 ± 0.084
ACCCCTAA | 0.218 ± 0.037
GTGAGACA | 0.0265 ± 0.039
AATACGAG | 0.239 ± 0.016
GCCCCACC | 0.289 ± 0.051
CCACGTGA | 0.377 ± 0.034
AATCTAGA | -0.047 ± 0.028
AAGGTCTA | -0.00279 ± 0.068
AATAAATA | 0.0902 ± 0.023
CAACACCC | 0.252 ± 0.0077
CGCATGCA | 0.171 ± 0.028

Sequence | PBM 8-mer E-score
CCAAGAAC | 0.098 ± 0.03
ATGAACGG | -0.111 ± 0.0086
GGAACATA | 0.0124 ± 0.063
AACACAAG | 0.141 ± 0.016
ACACGTAC | 0.0764 ± 0.051
CATATATC | 0.13 ± 0.055
ATCTACTC | -0.0796 ± 0.04
AACCCAAA | 0.0368 ± 0.14
ATAAGCTG | 0.0487 ± 0.092
TCCCCTCA | 0.247 ± 0.0079
CTACAAGC | -0.00747 ± 0.0035
ATATTAGG | 0.287 ± 0.008
ATGGATTA | -0.131 ± 0.0052
ATATTTCC | -0.00852 ± 0.065
AGAAACAC | 0.0175 ± 0.091
CAAGGGGA | 0.24 ± 0.015
AACCCCAG | 0.0383 ± 0.14
AAAGGGCT | 0.0103 ± 0.021
AACATGCT | 0.0156 ± 0.11
AAAATCAC | 0.28 ± 0.019
GATTAGAA | 0.00142 ± 0.015
ATTATACA | 0.0477 ± 0.0088
CAATAGGG | 0.0594 ± 0.051
TATAGGAA | 0.255 ± 0.038
CCCTCACC | 0.0586 ± 0.062

Sequence | PBM 8-mer E-score
CCGTGGAG | -0.106 ± 0.074
AGTGGGGA | 0.3126 ± 0.0004
AATGCCAT | 0.0622 ± 0.045
CACATGCG | 0.124 ± 0.051
ATTAGTCA | 0.172 ± 0.041
CATGCATG | 0.349 ± 0.03
ATAATTTA | 0.235 ± 0.015
CTTGTACA | 0.0642 ± 0.09
AACGTGGC | 0.192 ± 0.021
CGCCCACC | 0.312 ± 0.0061
ATCGCTAC | -0.0426 ± 0.015
AAAGCAAT | 0.268 ± 0.011
CGGTAAGA | 0.00167 ± 0.075
CATGTTTC | 0.05 ± 0.033
ACGCACAA | 0.0307 ± 0.012
GTATATAC | 0.296 ± 0.039
CATCCCAG | -0.121 ± 0.0081
GACGTGAA | -0.272 ± 0.011
ATATCGAA | 0.0967 ± 0.018
ATGTAATG | 0.155 ± 0.013
GACGTGGC | -0.00165 ± 0.017
CATGCCCG | 0.114 ± 0.033
CTCCCGCA | 0.0448 ± 0.016
GTATAAGA | 0.212 ± 0.037
TTCCTCAA | -0.0714 ± 0.003

Sequence | PBM 8-mer E-score
CAAATTCG | 0.000655 ± 0.064
CATCGGAC | -0.165 ± 0.033
ATATATGA | 0.203 ± 0.014
ATATTACA | 0.173 ± 0.13
ACGTACGC | 0.0419 ± 0.012
AATAATAC | 0.0444 ± 0.028
ATGCTTCC | -0.0299 ± 0.042
ATACTAAC | 0.191 ± 0.016
CGCTTGTA | 0.123 ± 0.13
CATAGGAA | 0.0608 ± 0.002
ACTAGCCT | 0.134 ± 0.035
AATAATCA | 0.0347 ± 0.023
ACCCCAGC | 0.162 ± 0.054
GCGTATGA | 0.0375 ± 0.06
CTACTAAG | -0.0175 ± 0.014
AATAGTGT | 0.1565 ± 0.001
CCGATAGG | -0.0782 ± 0.013
CGATAACG | -0.0616 ± 0.034
ATCGTAAA | 0.0946 ± 0.014
AGACACAA | 0.00927 ± 0.0092
CTATTTCC | 0.259 ± 0.0072
CTCCACTA | 0.0307 ± 0.041
GGCTCAAA | -0.232 ± 0.0071
